Several values for one entry are separate records, joined by “and”; a condition that tells them apart may be missing. Equal entries are not always repeated. Activity calls are given as the source filed them. Rule for the calls: active = hit-call score of the fitted dose curve at least 0.9, where 1 is the maximum; inactive = score below 0.9.
Test: CCTE_Shafer_MEA_acute_burst_percentage_mean: CCTE's Neural Acute Assay for Percentage of Spikes in a Burst, Shafer Lab (AID 2284017);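 for AC50: curve fitted for loss of signal so potency reflects decreased burst percentage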
Experimental: CCTE_Shafer_MEA_acute assay is conducted using Axion Biosystems 48 well microelectrode array (MEA) plates and Maestro recording system. Each well of the MEA plate contains a grid of 16 microelectrodes embedded in the culture surface. Electrically active cells, such as neurons, can be cultured over the electrodes, and electrical activity in these cells can be recorded extracellularly. The spontaneous firing of neurons is captured from each electrode on a microsecond timescale providing both temporally and spatially precise data. […] The CCTE_Shafer_MEA_acute assay uses primary cultures of rat cortical neurons. As these cultures mature over time, neural networks develop functional activity and form cohesive networks in which electrical activity can be highly coordinated. Baseline 40-minute recordings are made on days post-plating 13 or 15, followed by a secondary 40-minute recording after chemical exposure.CCTE_Shafer_MEA_acute_burst_percentage_mean is a component of the CCTE_Shafer_MEA_acute assay. It measures the percentage of spikes (action potential firing) in a single-electrode burst (temporally-clustered groups of spikes) as the number of spikes in bursts divided by the total number of spikes during a recording in a microelectrode array (MEA) using Axion Biosystems Maestro 768 channel amplifier with the AxIS adaptive spike detector. The average of the burst percentages across electrodes is calculated to report a well-level value. The recordings before and after chemical treatment are used to calculate a percent change in the mean burst percentage in each well.Data from the assay component CCTE_Shafer_MEA_acute_burst_percentage_mean was analyzed into 1 assay endpoint. This assay endpoint, CCTE_Shafer_MEA_acute_burst_percentage_mean, was analyzed in the negative analysis fitting direction relative to DMSO as the negative control and baseline of activity. Using a type of functional reporter, gain or loss-of-signal activity can be used to understand electrical activity.
Spontaneous activity in the cortical cultures was recorded using an Axion Biosystems Maestro 768 channel amplifier and Axion Integrated Studios (AxIS) v1.8 (or later) software. The amplifier recorded from all channels simultaneously (gain = 1200 x; sampling rate = 12.5 kHz/channel): raw signals were filtered with a Butterworth band-pass filter (300-5000 Hz), which filters out slower local field potentials leaving only fast potentials, i.e., "spikes", arising from extracellular currents associated with action potentials (Pine 2006; Wheeler and Nam 2011). On-line spike detection of filtered signals was conducted with the AxIS adaptive spike detector, using a threshold of 8x the root mean squared (rms) noise on each channel. Any electrodes with rms noise levels greater than 5 uV were grounded (e.g., no data were recorded). Once grounded, an electrode was grounded for the duration of the experiment. All recordings were conducted at 37 C. Wells were deemed usable if on the day of the exposure >/= 10 electrodes were active (defined as >/= 5 spikes/min). On DIV 13 or 15, a minimum of three wells from one cortical culture preparation were treated with each compound (0.03-40 uM). Prior to recording baseline activity, each mwMEA plate was placed in the Maestro at 37 C and allowed to sit for 20 min while firing rates stabilized. Baseline activity (40 min) was recorded before the addition of each compound. An additional 40 min of spontaneous activity was recorded in the presence of each compound. Changes in network parameters relative to baseline were assessed following compound treatment.
With `Clc1ccc(C(Cl)(Cl)Cl)cc1` the outcome was “inactive”. In the case of `CC#Cc1cc(C)nc(Nc2ccccc2)n1`, the AC50 is reported as 6.86 µM (active). For `c1ccc(-c2ccccc2)cc1`, the AC50 was 33.1 µM (active). For `COc1ccc(O)c(C(C)(C)C)c1`, the AC50 was 15 µM (active) and 1.45 µM (active) and 32.8 µM (active). For `COS(=O)(=O)OC`, the outcome was “inactive”. With `CCSC(=O)N(CC)C1CCCCC1` the AC50 was 7.15 µM (active). In the case of `O=C(N[C@H]1CN2CCC1CC2)c1cc2ccoc2cn1`, the outcome is reported as “inactive”. For `ClC1=C(Cl)[C@]2(Cl)[C@@H]3[C@@H]4C[C@@H]([C@H]5O[C@@H]45)[C@@H]3[C@@]1(Cl)C2(Cl)Cl`, the AC50 was 0.0949 µM (active). For `CCCCCCCCCC[N+](C)(C)CCCCCCCCCC`, the AC50 was 8.11 µM (active). With `CO/C=C(/C(=O)OC)c1ccccc1COc1cccc(C(F)(F)F)n1` the AC50 was 5.12 µM (active). In the case of `O=C(NC(=O)c1c(F)cccc1F)Nc1cc(Cl)c(OC(F)(F)C(F)F)c(Cl)c1`, the outcome is reported as “inactive”. With `Oc1ccc(C(c2ccc(O)cc2)(C(F)(F)F)C(F)(F)F)cc1` the AC50 was 25.3 µM (active). For `ClC1=C(Cl)[C@]2(Cl)[C@@H]3[C@@H](Cl)[C@H]4O[C@H]4[C@@H]3C1(Cl)C2(Cl)Cl`, the AC50 was 0.0303 µM (active). For `CCC(C)(CC)c1cc(NC(=O)c2c(OC)cccc2OC)on1`, the outcome was “inactive”. In the case of `CCC(C)c1cc([N+](=O)[O-])cc([N+](=O)[O-])c1O` (stereo unspecified), the outcome is reported as “inactive”. With `Nc1ccc(-c2ccc(N)cc2)cc1` the outcome was “inactive”. For `CC(C)C(=O)OCC(C)(C)C(OC(=O)C(C)C)C(C)C` (stereo unspecified), the outcome was “inactive”. For `CC(c1ccc(O)cc1)(c1ccc(O)cc1)c1ccc(O)cc1`, the AC50 was 29.6 µM (active). With `C=CC(N)=O` the outcome was “inactive”. In the case of `CCCN(CCC)N=O`, the outcome is reported as “inactive”. In the case of `ClC(Cl)=C(c1ccc(Cl)cc1)c1ccc(Cl)cc1`, the AC50 is reported as 33.2 µM (active). For `CCCCCCCCCc1ccc(O)cc1`, the AC50 was 22.5 µM (active). For `ClC1=C(Cl)[C@]2(Cl)[C@@H]3[C@H]4C[C@H]([C@@H]5O[C@H]45)[C@@H]3[C@@]1(Cl)C2(Cl)Cl`, the AC50 was 0.0239 µM (active). For `CN(C)CCO`, the outcome was “inactive”. With `O=C(O)C(F)(F)C(F)(F)C(F)(F)C(F)(F)C(F)(F)F` the outcome was “inactive”. For `CCC(C)(c1ccc(O)cc1)c1ccc(O)cc1`, the outcome was “inactive”.

From PubChem BioAssay (EPA / NIEHS)
